Laboratory results published in PubChem BioAssay (NCI).
The panel holds about 83,000 compounds, 20% with a hit somewhere; the sample as a whole holds those more often.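 Cell lines were cultured in 96-well plates, exposed to a single compound concentration, and assessed for percent growth 48 hours later.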 The source made the active and inactive calls. Rule for the calls: active = growth percent below 10; inactive = the rest.

What was measured:
Assay in all cases: NCI-60 one-dose screen, 48 h (100 = growth as untreated, 0 = no growth, -100 = all killed)
SR leukemia = conditions: 10 µM
RPMI-8226 leukemia = conditions: 10 µM
OVCAR-8 ovarian = conditions: 10 µM
OVCAR-5 ovarian = conditions: 10 µM
OVCAR-4 ovarian = conditions: 10 µM
SK-OV-3 ovarian = conditions: 10 µM
IGROV1 ovarian = conditions: 10 µM
OVCAR-3 ovarian = conditions: 10 µM
HS 578T breast = conditions: 10 µM
NCI/ADR-RES ovarian = conditions: 10 µM
BT-549 breast = conditions: 10 µM
MDA-MB-435 melanoma = conditions: 10 µM
SW-620 colon = conditions: 10 µM
MCF7 breast = conditions: 10 µM unless noted
HCT-116 colon = conditions: 10 µM
HCC-2998 colon = conditions: 10 µM
KM12 colon = conditions: 10 µM
T-47D breast = conditions: 10 µM

Measured: growth

Cc1ncc(C#N)c(N)n1
inactive: SR leukemia 92.4% | RPMI-8226 leukemia 103% | OVCAR-8 ovarian 102% | OVCAR-5 ovarian 99.5% | OVCAR-4 ovarian 92.5% | SK-OV-3 ovarian 117% | IGROV1 ovarian 106% | OVCAR-3 ovarian 110% | HS 578T breast 92.3% | NCI/ADR-RES ovarian 100% | BT-549 breast 94.4% | MDA-MB-435 melanoma 90.2% | SW-620 colon 99.9% | MCF7 breast 99.7% | HCT-116 colon 96.7% | HCC-2998 colon 102% | KM12 colon 104%

O=c1[nH]cc(Cl)cc1O
inactive: SR leukemia 76.2% | RPMI-8226 leukemia 69.9% | OVCAR-8 ovarian 91% | OVCAR-5 ovarian 106% | OVCAR-4 ovarian 101% | SK-OV-3 ovarian 101% | IGROV1 ovarian 91% | OVCAR-3 ovarian 88.3% | HS 578T breast 91% | T-47D breast 70.5% | BT-549 breast 90.6% | MDA-MB-435 melanoma 76.4% | SW-620 colon 98.6% | MCF7 breast 91.2% | HCT-116 colon 94.3% | HCC-2998 colon 96.9% | KM12 colon 57.7%

O=C1C=CC(=O)N1c1ccc(I)cc1Cl
inactive: SR leukemia 110% | RPMI-8226 leukemia 92.5% | OVCAR-8 ovarian 73.7% | OVCAR-5 ovarian 102% | OVCAR-4 ovarian 99.4% | SK-OV-3 ovarian 109% | IGROV1 ovarian 113% | OVCAR-3 ovarian 118% | HS 578T breast 109% | NCI/ADR-RES ovarian 97.9% | T-47D breast 84.1% | SW-620 colon 107% | MCF7 breast 98.1% | HCT-116 colon 96.9% | HCC-2998 colon 95.7% | KM12 colon 115%

O=C(O)c1ccccc1NCc1ccco1
inactive: SR leukemia 87.8% | RPMI-8226 leukemia 79.1% | OVCAR-8 ovarian 94.2% | OVCAR-5 ovarian 93.1% | OVCAR-4 ovarian 99.1% | SK-OV-3 ovarian 109% | OVCAR-3 ovarian 111% | HS 578T breast 107% | NCI/ADR-RES ovarian 94.5% | T-47D breast 103% | BT-549 breast 101% | MDA-MB-435 melanoma 119% | SW-620 colon 102% | MCF7 breast 97.4% | HCT-116 colon 105% | HCC-2998 colon 80.9% | KM12 colon 117%

Nc1ccc(C(=O)c2ccc(N)c(Br)c2)cc1Br
active: SK-OV-3 ovarian 8.33% | HS 578T breast -14.8% | NCI/ADR-RES ovarian 0.17% | MDA-MB-435 melanoma -3.36%
inactive: SR leukemia 26.1% | RPMI-8226 leukemia 30.5% | OVCAR-8 ovarian 26.4% | OVCAR-5 ovarian 40% | OVCAR-4 ovarian 49.1% | IGROV1 ovarian 32.8% | T-47D breast 43.5% | BT-549 breast 56.4% | SW-620 colon 21.2% | MCF7 breast 13.2% | HCT-116 colon 14.8% | HCC-2998 colon 14.1%

O=[N+]([O-])c1ccc(Sc2ccncn2)c([N+](=O)[O-])c1
active: MDA-MB-435 melanoma 8.62%
inactive: SR leukemia 30.6% | RPMI-8226 leukemia 40% | OVCAR-8 ovarian 102% | OVCAR-5 ovarian 96.3% | OVCAR-4 ovarian 42.9% | SK-OV-3 ovarian 102% | IGROV1 ovarian 83% | OVCAR-3 ovarian 63.7% | HS 578T breast 92.6% | NCI/ADR-RES ovarian 58% | T-47D breast 48.3% | SW-620 colon 23% | HCT-116 colon 20.1% | HCC-2998 colon 90.5% | KM12 colon 76.2%

C#CC(C)(O)c1ccc(Cl)cc1 (stereo unspecified)
inactive: SR leukemia 96.6% | RPMI-8226 leukemia 101% | OVCAR-8 ovarian 105% | OVCAR-5 ovarian 107% | OVCAR-4 ovarian 102% | SK-OV-3 ovarian 90.3% | IGROV1 ovarian 111% | HS 578T breast 106% | NCI/ADR-RES ovarian 92.4% | T-47D breast 86.1% | BT-549 breast 105% | MDA-MB-435 melanoma 110% | SW-620 colon 109% | MCF7 breast 97% | HCT-116 colon 96.8% | HCC-2998 colon 97.8% | KM12 colon 105%

CCC(=O)Oc1ccc(OC)cc1
inactive: SR leukemia 92.6% | RPMI-8226 leukemia 128% | OVCAR-8 ovarian 108% | OVCAR-5 ovarian 102% | OVCAR-4 ovarian 114% | SK-OV-3 ovarian 101% | IGROV1 ovarian 93.1% | OVCAR-3 ovarian 103% | NCI/ADR-RES ovarian 106% | T-47D breast 101% | MDA-MB-435 melanoma 106% | MCF7 breast 102% | HCT-116 colon 107% | HCC-2998 colon 114% | KM12 colon 106%

O=c1cc2oc3cc(O)c(O)cc3c(-c3ccccc3O)c-2cc1O
inactive: SR leukemia 82.7% | RPMI-8226 leukemia 12.1% | OVCAR-8 ovarian 75.1% | OVCAR-5 ovarian 94.8% | OVCAR-4 ovarian 70.1% | SK-OV-3 ovarian 57.4% | IGROV1 ovarian 63.9% | NCI/ADR-RES ovarian 78.4% | T-47D breast 70.8% | BT-549 breast 77.7% | MDA-MB-435 melanoma 68.9% | SW-620 colon 89.3% | MCF7 breast 75.8% | HCT-116 colon 59.2% | HCC-2998 colon 94.7% | KM12 colon 92.7%

NC(=O)N/N=C\c1ccco1
inactive: SR leukemia 107% | RPMI-8226 leukemia 105% | OVCAR-8 ovarian 109% | OVCAR-5 ovarian 118% | OVCAR-4 ovarian 121% | SK-OV-3 ovarian 102% | IGROV1 ovarian 99.6% | OVCAR-3 ovarian 125% | NCI/ADR-RES ovarian 101% | T-47D breast 107% | BT-549 breast 94.9% | MDA-MB-435 melanoma 118% | SW-620 colon 107% | HCT-116 colon 101% | HCC-2998 colon 99.3% | KM12 colon 113%

O=C(c1ccccc1)C1CCC1
inactive: SR leukemia 92.7% | RPMI-8226 leukemia 98.9% | OVCAR-8 ovarian 99.1% | OVCAR-5 ovarian 109% | SK-OV-3 ovarian 100% | IGROV1 ovarian 114% | OVCAR-3 ovarian 108% | HS 578T breast 115% | NCI/ADR-RES ovarian 107% | T-47D breast 99.7% | MDA-MB-435 melanoma 112% | SW-620 colon 103% | MCF7 breast 71.5% | HCT-116 colon 106% | HCC-2998 colon 100% | KM12 colon 105%

N#CC1(Nc2ccc3c4c(cccc24)CC3)CCCCC1
inactive: SR leukemia 75.4% | RPMI-8226 leukemia 77% | OVCAR-8 ovarian 99.6% | OVCAR-5 ovarian 110% | IGROV1 ovarian 88.3% | OVCAR-3 ovarian 111% | HS 578T breast 97.2% | NCI/ADR-RES ovarian 103% | T-47D breast 54.9% | BT-549 breast 96.3% | MDA-MB-435 melanoma 99% | SW-620 colon 110% | MCF7 breast 15.4% | HCT-116 colon 108% | HCC-2998 colon 116% | KM12 colon 90.1%

CC(C)=NNC(N)=S
inactive: SR leukemia 86.7% | RPMI-8226 leukemia 67.8% | OVCAR-8 ovarian 72.4% | OVCAR-5 ovarian 89% | OVCAR-4 ovarian 59.4% | SK-OV-3 ovarian 115% | OVCAR-3 ovarian 37.2% | HS 578T breast 84.3% | NCI/ADR-RES ovarian 47.3% | T-47D breast 44.1% | MDA-MB-435 melanoma 80.2% | HCT-116 colon 21.4% | HCC-2998 colon 105% | KM12 colon 94.9%
active: MCF7 breast 7%

O=C(/C(=N/O)c1ccccc1)c1ccccc1
inactive: SR leukemia 110% | RPMI-8226 leukemia 99.5% | OVCAR-8 ovarian 103% | OVCAR-5 ovarian 111% | OVCAR-4 ovarian 102% | SK-OV-3 ovarian 106% | OVCAR-3 ovarian 116% | HS 578T breast 101% | NCI/ADR-RES ovarian 113% | T-47D breast 90.2% | BT-549 breast 98% | MDA-MB-435 melanoma 108% | SW-620 colon 107% | MCF7 breast 87.9% | HCT-116 colon 98% | HCC-2998 colon 107% | KM12 colon 107%

O=C1OC[C@H]2[C@H](c3ccc(O)c(O)c3)c3cc(O)c(O)cc3C[C@H]12
inactive: SR leukemia 330% | RPMI-8226 leukemia 167% | OVCAR-8 ovarian 127% | OVCAR-5 ovarian 100% | OVCAR-4 ovarian 110% | SK-OV-3 ovarian 135% | HS 578T breast 111% | T-47D breast 131% | BT-549 breast 134% | MDA-MB-435 melanoma 121% | SW-620 colon 107% | MCF7 breast 121% | HCT-116 colon 103% | KM12 colon 112%
active: NCI/ADR-RES ovarian -28.4%

CCc1ccc(/C(C#N)=C/C=C/c2ccccc2)cc1
inactive: OVCAR-8 ovarian 34.3% | OVCAR-5 ovarian 77.7% | IGROV1 ovarian 35.9% | HS 578T breast 39.7% | T-47D breast 35.3% | BT-549 breast 68.5% | MCF7 breast 16.2% | HCT-116 colon 33.5% | HCC-2998 colon 60.8% | KM12 colon 35.1%
active: SR leukemia 3.53% | RPMI-8226 leukemia 3.92% | OVCAR-3 ovarian -11.2% | NCI/ADR-RES ovarian 8.57% | MDA-MB-435 melanoma -17.5%

Cc1cc(/C=C/c2ccc3cc(N(C)C)ccc3[n+]2C)c(C)n1-c1ccccc1
active: SR leukemia 2.29% | RPMI-8226 leukemia -30.2% | OVCAR-8 ovarian -60.4% | SK-OV-3 ovarian -32.2% | IGROV1 ovarian 3.27% | OVCAR-3 ovarian -73.3% | HS 578T breast -9.95% | T-47D breast -47.3% | BT-549 breast -52.2% | MDA-MB-435 melanoma -49.8% | SW-620 colon 7.4% | MCF7 breast -11.6% | HCT-116 colon -10.3% | HCC-2998 colon 0.715% | KM12 colon -62.1%
inactive: OVCAR-4 ovarian 10.4% | NCI/ADR-RES ovarian 24.7%

CC1CCCCN1C(=S)Nc1ccc(S(=O)(=O)N2CCCCC2)cc1 (stereo unspecified)
inactive: SR leukemia 81.1% | RPMI-8226 leukemia 74.7% | OVCAR-8 ovarian 106% | OVCAR-5 ovarian 100% | OVCAR-4 ovarian 90.4% | IGROV1 ovarian 138% | OVCAR-3 ovarian 97.7% | HS 578T breast 88.9% | NCI/ADR-RES ovarian 107% | BT-549 breast 93.4% | MDA-MB-435 melanoma 96.3% | MCF7 breast 102% | HCT-116 colon 91.5% | HCC-2998 colon 112% | KM12 colon 97.1%

Nc1nc(N)c2cc(S(=O)(=O)c3cccc(C(F)(F)F)c3)ccc2n1
inactive: SR leukemia 46% | RPMI-8226 leukemia 63.1% | OVCAR-8 ovarian 40.7% | OVCAR-5 ovarian 48% | SK-OV-3 ovarian 72.8% | IGROV1 ovarian 39.5% | OVCAR-3 ovarian 79.2% | HS 578T breast 80.1% | NCI/ADR-RES ovarian 52.6% | T-47D breast 74.1% | BT-549 breast 76.8% | MDA-MB-435 melanoma 31.7% | SW-620 colon 25.4% | MCF7 breast 43.1% | HCT-116 colon 15.6% | HCC-2998 colon 37.4% | KM12 colon 53.1%

CN(C)c1nc2c([nH]1)c(=O)n(C)c(=O)n2C
inactive: SR leukemia 102% | RPMI-8226 leukemia 91.7% | OVCAR-8 ovarian 96.9% | OVCAR-5 ovarian 104% | OVCAR-4 ovarian 112% | IGROV1 ovarian 101% | HS 578T breast 93.2% | NCI/ADR-RES ovarian 106% | BT-549 breast 103% | MDA-MB-435 melanoma 111% | SW-620 colon 102% | MCF7 breast 106% | HCT-116 colon 97% | HCC-2998 colon 89.8% | KM12 colon 109%
